{"source": "PubChem BioAssay (Tox21)", "note": "Activity calls are given as the source filed them. Where a call stands in place of a potency, no number is given. The call rests on the fitted dose curve; in most records, active means well fitted activation curve with a large enough effect in the repeat runs; inconclusive means weak or mixed curves; inactive means flat fitted curve, though single readings scatter.", "data": [{"assay": "A CellTox Green Cytotoxicity Assay to monitor cytotoxicity in HEK293 cells - 0 hour (AID 1224869); further: nearly all actives have a fitted effect of over 50% in size", "details": "CellTox Green fluorescence; series mostly up to 76.8 µM", "excerpt": "National Center for Advancing Translational Sciences [NCATS]\nNIH Chemical Genomics Center [NCGC]\nU.S. Environmental Protection Agency [EPA]\nNational Institutes of Environmental Health Sciences [NIEHS]\nNational Toxicology Program [NTP]\nCell-based models are critical for drug discovery. Determining the natural cytotoxic effects resulting from test compounds is an essential research activity. A CellTox Green Cytotoxicity Assay to monitor cytotoxicity in real time of continues cell culture during 40 hours of the compound treatment was used to screen Tox21 10K library compounds in Hek293 cells. CellTox Green Cytotoxicity Assay is a nonlytic, homogeneous, biofluorescent method to measure cytotoxicity in cell culture after experimental manipulation. The assay system uses a proprietary asymmetric cyanine dye that is excluded from viable cells but preferentially stains the dead cell's DNA. […] Viable cells produce no appreciable increases in fluorescence. Therefore, the fluorescence signal produced by the binding interaction with dead cell DNA is proportional to cytotoxicity.\nThe mixture of Hek293 cell suspension and reagents were dispensed at 600cells/6 ul/well in 1536-well tissue culture treated black solid bottom plates using a Multidrop dispenser. After the assay plates were incubated at a 37 C/5% CO2 incubator for 5 hours, 23 nL of compounds dissolved in DMSO, positive and negative controls was transferred to the assay plate by a pintool work station. The plates were incubated at 37 C for 40 hours. The fluorescence intensity were measured at 0h, 8h, 16h, 24h, 32h and 40h time points using ViewLux plate reader during compound treatment.", "values": [{"compound": "COC(=O)C(C)O", "note": "(stereo not given)", "Potency": "inactive"}, {"compound": "Cc1ncc(CO)c(CN)c1O", "Potency": "inactive"}, {"compound": "CCOC(=O)c1cc(=O)c2c(OCC(COc3cccc4oc(C(=O)OCC)cc(=O)c34)OC(=O)[C@@H](N)CCCCN)cccc2o1", "Potency": "inactive"}, {"compound": "CCCCCOc1ccc(C2SC(=O)NC2=O)cc1OCC", "note": "(stereo not given)", "Potency": "inactive"}, {"compound": "COc1nc(C)nc(NC(=O)NS(=O)(=O)c2ccccc2OCCCl)n1", "Potency": "inactive"}, {"compound": "OCCN(CCO)c1ccccc1", "Potency": "inactive"}, {"compound": "Oc1ccccc1C=NCc1ccccc1", "Potency": "inactive"}, {"compound": "CCCCNc1ccc(C(=O)OCCN(CC)CC)cc1", "Potency": "inactive"}, {"compound": "CCOc1ccc(NC(N)=O)cc1", "Potency": "inactive"}, {"compound": "COc1cc(C)ccc1C(C)C", "Potency": "inactive"}, {"compound": "O=C(O)CN(CCN(CC(=O)O)CC(=O)O)CCN(CC(=O)O)CC(=O)O", "cytotoxicity": "4.99% [at 15.8 µM] (inactive)"}, {"compound": "CCOC(=O)[C@H](CCc1ccccc1)N[C@@H](C)C(=O)N1Cc2cc(OC)c(OC)cc2C[C@H]1C(=O)O", "Potency": "inactive"}, {"compound": "COc1cc2c(cc1N)oc1ccccc12", "Potency": "inactive"}, {"compound": "COC(C)CCO", "note": "(stereo not given)", "Potency": "inactive"}, {"compound": "CO[C@@]1(NC(=O)CSCC#N)C(=O)N2C(C(=O)O)=C(CSc3nnnn3C)CS[C@@H]21", "Potency": "inactive"}, {"compound": "N#CSCC(=O)O", "Potency": "inactive"}, {"compound": "CC1=CC(=O)CC(C)(C)C1=O", "Potency": "inactive"}, {"compound": "NC(=O)NS(=O)(=O)c1ccc(Cl)cc1", "Potency": "inactive"}, {"compound": "CS(=O)(=O)c1ccc([C@@H](O)[C@@H](CF)NC(=O)C(Cl)Cl)cc1", "Potency": "inactive"}, {"compound": "CC1=C2[C@H](/C=C(\\C)C(=O)O)CC[C@@H](C)[C@H]2CC1", "Potency": "inactive"}, {"compound": "CCN(CCCc1ccccc1)CCCc1ccccc1", "Potency": "inactive"}, {"compound": "Cc1onc(-c2ccccc2)c1C(=O)Cl", "Potency": "inactive"}, {"compound": "CCOC(=O)C1CC(=O)C(=C(O)C2CC2)C(=O)C1", "note": "(stereo not given)", "Potency": "inactive"}, {"compound": "CCCCN1C[C@H](O)[C@@H](O)[C@H](O)[C@H]1CO", "Potency": "inactive"}, {"compound": "CC(C)c1ccccc1", "Potency": "inactive"}, {"compound": "Clc1cccc(-c2cc(Cl)cc(Cl)c2)c1", "Potency": "inactive"}, {"compound": "Cc1ccc(C(C)C)cc1O", "Potency": "inactive"}, {"compound": "CN(C)C(=O)NC1(c2ccccc2)CCN(CCC[C@]2(c3ccc(Cl)c(Cl)c3)CCCN(C(=O)c3ccccc3)C2)CC1", "cytotoxicity": "-1.6% [at 15.8 µM] (inactive)"}, {"compound": "O=C1Nc2ccc([N+](=O)[O-])cc2C1=O", "Potency": "inactive"}, {"compound": "O=C(C(Cl)Cl)N1CCOC12CCCCC2", "Potency": "inactive"}, {"compound": "CCCCc1ccc2nc(NC(=O)OC)[nH]c2c1", "Potency": "inactive"}, {"compound": "CN1CCC[C@@H]1Cc1c[nH]c2ccc(CCS(=O)(=O)c3ccccc3)cc12", "Potency": "inactive"}, {"compound": "CCCCCCCCCCCCOCCOS(=O)(=O)O", "Potency": "inactive"}, {"compound": "CCOc1ccc2nc(N)sc2c1", "Potency": "inactive"}, {"compound": "CCCCCCCOC(=O)CCC", "Potency": "inactive"}, {"compound": "Nc1ccc2ccccc2c1S(=O)(=O)O", "Potency": "inactive"}, {"compound": "C/C(=N\\O)[C@@H](C)NCC(C)(C)CN[C@H](C)/C(C)=N/O", "Potency": "inactive"}, {"compound": "CCCCCCC", "Potency": "inactive"}, {"compound": "CCCS(=O)c1ccc2nc(NC(=O)OC)[nH]c2c1", "note": "(stereo not given)", "Potency": "inactive"}, {"compound": "CC(C)C(=O)OC/C=C/c1ccccc1", "Potency": "inactive"}]}]}
